In the library only some 2.8% were active in any assay of this set; here they are far more common.
Pol eta inh-1: qHTS for Inhibitors of Polymerase Eta | recombinant Pol eta, fluorescent DNA replication assay | Potency, µM (top dose mostly 114 µM), inactives show at the highest dose activity change, negative = inhibition, usual class: inhibitors | actives 1.2% (n = 390,000) | AID 588591, 2011; note: potency is the fitted concentration of half-maximal effect; % is set by controls: 0 for no effect and ±100 for the full control effect
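Fluorescent replication assay: 50 nM final substrate added after a 15 min room-temperature compound preincubation with 10 nM enzyme. Signal taken at 0 min and again at 10 min.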
POLI inh: qHTS for Inhibitors of Polymerase Iota; DNA polymerase iota (Homo sapiens), Q9UNA4; Pol iota fluorescent replication assay, 10 min; Potency, µM (titrated, usually from 115 µM), for the others: top-dose activity, negative = inhibition, hits mostly inhibitors; actives 1% (n = 390,000); AID 588590, 2011; note: potency is the fitted concentration of half-maximal effect
Target sequence (Q9UNA4 whole entry, looked up): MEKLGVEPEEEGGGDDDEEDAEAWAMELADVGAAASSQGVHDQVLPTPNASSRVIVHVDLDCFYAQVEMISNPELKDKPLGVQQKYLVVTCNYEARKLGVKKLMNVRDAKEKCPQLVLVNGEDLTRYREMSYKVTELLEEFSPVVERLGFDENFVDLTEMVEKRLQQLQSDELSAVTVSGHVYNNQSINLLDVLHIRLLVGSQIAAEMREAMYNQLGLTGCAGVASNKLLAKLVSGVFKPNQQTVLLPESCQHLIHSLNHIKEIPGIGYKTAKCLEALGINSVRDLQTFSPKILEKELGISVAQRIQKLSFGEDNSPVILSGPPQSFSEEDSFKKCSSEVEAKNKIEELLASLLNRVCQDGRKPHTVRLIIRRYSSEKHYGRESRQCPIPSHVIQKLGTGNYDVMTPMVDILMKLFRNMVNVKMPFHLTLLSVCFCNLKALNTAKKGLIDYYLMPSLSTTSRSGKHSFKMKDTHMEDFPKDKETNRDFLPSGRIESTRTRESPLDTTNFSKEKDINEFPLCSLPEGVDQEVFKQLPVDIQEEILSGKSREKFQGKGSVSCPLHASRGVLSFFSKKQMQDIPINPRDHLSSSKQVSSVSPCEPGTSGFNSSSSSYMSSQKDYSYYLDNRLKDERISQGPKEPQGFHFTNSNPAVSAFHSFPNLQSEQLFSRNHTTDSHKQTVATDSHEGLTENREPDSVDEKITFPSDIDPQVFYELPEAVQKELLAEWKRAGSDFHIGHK
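Pol iota at 10 nM preincubated 15 min with compounds at room temperature; reaction started with fluorescent substrate, 50 nM final. Fluorescence read kinetically at 0 and 10 min; buffer-only wells as negative control.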
FEN1 inh: qHTS Assay for the Inhibitors of Human Flap endonuclease 1 (FEN1). Recombinant FEN1 flap cleavage, fluorescence, 15 min. Potency, µM (series often up to 114 µM), inactives show top-dose activity change, negative = inhibition, actives largely listed as inhibitors. AID 588795, 2011. actives 0.35% (n = 390,000); note: potency is the fitted concentration of half-maximal effect; % is set by controls: 0 for no effect and ±100 for the full control effect; nearly all actives have a fitted effect of over 65% in size
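Reaction started by adding substrate (50 nM final) to 10 nM enzyme after 15 min room-temperature compound preincubation. Reads at 0 and 15 min, with data normalized and fitted to a four-parameter Hill equation.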
PI5P4Ka inh: qHTS for Inhibitors of phosphatidylinositol 5-phosphate 4-kinase (PI5P4K) | actives 1.2% (n = 330,000) | Phosphatidylinositol 5-phosphate 4-kinase type-2 alpha (Homo sapiens), P48426 | PI5P4Kalpha enzyme, ADP-Glo luminescence, 60 min; active compounds read low | max response, %; active = max response of -50% or lower; inconclusive = between -30% and -50%; inactive = -30% or higher; note: value at the top dose of about 77 µM; % is set by controls: 0 for no effect and ±100 for the full control effect
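PI5P4Kalpha ADP-Glo assay; 5 microM ATP final; 60 min RT reaction; HEPES pH 7.4/EGTA/CHAPS, 5% DMSO; controls lacking substrate or enzyme; luminescent end-point.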
Pol beta inh: qHTS Assay for Inhibitors of DNA Polymerase Beta | AID 485314, 2010 | actives 1.3% (n = 340,000) | Pol beta primer extension/strand displacement, fluorescence kinetic | Potency, µM (doses to about 114 µM), inactives show top-dose activity change, negative = inhibition, usual class: inhibitors | P06746; note: potency is the fitted concentration of half-maximal effect; % is set by controls: 0 for no effect and ±100 for the full control effect
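Pol beta (10 nM) was preincubated with compound for 15 min at room temperature. The reaction was then started with 50 nM substrate and read immediately and after a further 10 min at room temperature.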
Pol kappa inh-1: qHTS for Inhibitors of Polymerase Kappa. DNA polymerase kappa (Homo sapiens), Q9UBT6. purified Pol kappa, fluorescent DNA synthesis assay, 10 min. Potency, µM (top dose mostly 107 µM), without a hit: top-dose activity, negative = inhibition, most hits filed as inhibitors. actives 0.53% (n = 400,000); note: potency is the fitted concentration of half-maximal effect; % is set by controls: 0 for no effect and ±100 for the full control effect
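Readout: fluorescence, taken kinetically at 0 and 10 min. Conditions: 10 nM Pol kappa, 15 min RT compound preincubation, 50 nM substrate final. Controls: enzyme-free buffer wells.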
PGK validate: qHTS for inhibitors of Phosphogylcerate Kinase: Hit Validation Screen; Potency, µM (top dose mostly 57.5 µM), for the others: top-dose activity change, negative = inhibition, actives largely listed as inhibitors; TbPGK coupled GAPDH assay, Kinase-Glo luminescence; shares compounds with Pol kappa inh-1; actives 79% (n = 500); note: potency is the fitted concentration of half-maximal effect; % is set by controls: 0 for no effect and ±100 for the full control effect; nearly all actives have a fitted effect of over 65% in size
POLI cherry-pick: qHTS for Inhibitors of Polymerase Iota: Confirmatory Assay for Cherry-picked Compounds. Pol iota primer extension, TAMRA/BHQ fluorescence. actives 77% (n = 1,500). Potency, µM, actives largely listed as inhibitors. shares compounds with Pol kappa inh-1; note: potency is the fitted concentration of half-maximal effect
GALK inh confirm: Confirmation Assay for Inhibitors of Human Galactokinase (GALK). shares compounds with Pol eta inh-1. purified GALK, Kinase-Glo ATP depletion luminescence. Potency, µM (titrated, usually from 115 µM), without a hit: at the top dose activity, negative = inhibition, hits mostly inhibitors. actives 70% (n = 150). AID 2015, 2009
Redox cycling: Confirmatory Assay for Inhibitors of Human Galactokinase (GALK): Phenol-HRP redox assay counterscreen. shares compounds with Pol eta inh-1. Phenol red-HRP H2O2 redox cycling, absorbance 600 nm. Potency, µM (titrated, usually from 115 µM), without a hit: top-dose activity change, negative = H2O2 signal, hits mostly inhibitors. actives 40% (n = 150)
HEK293 viability: Secondary Assay for Inhibitors of Human Galactokinase (GALK): HEK-293 Cell Viability Assay; shares compounds with Pol eta inh-1; Potency, µM (top dose mostly 46.1 µM), without a hit: top-dose activity change, negative = cytotoxicity, usual class: inhibitors; HEK-293 viability, ATP luminescence (CellTiter-Glo), 24/48 h; actives 10% (n = 170); note: potency is the fitted concentration of half-maximal effect; % is set by controls: 0 for no effect and ±100 for the full control effect
Pol kappa inh-2: qHTS for Inhibitors of Polymerase Kappa: Confirmatory Assay for Cherry-picked Compounds | shares compounds with Pol eta inh-1 | purified Pol-kappa, fluorescent strand-displacement substrate | Potency, µM, actives largely listed as inhibitors | actives 76% (n = 920); note: potency is the fitted concentration of half-maximal effect
Pol eta inh-2: qHTS for Inhibitors of Polymerase Eta: Confirmatory Assay for Cherry-picked Compounds; shares compounds with Pol eta inh-1; Pol eta primer extension, TAMRA/BHQ fluorescence, 10 min; Potency, µM, hits mostly inhibitors; actives 64% (n = 2,600); AID 720502, 2013; note: potency is the fitted concentration of half-maximal effect
* = called active by the depositor; ? = inconclusive; . = not tested or not shown; [ ] = another dose, or the depositor's remark. Unless noted, calls come from the whole dose curve; as a rule, active = well fitted curve in the direction sought with a large enough effect; inconclusive = small, poorly fitted or top-dose-only effect, or another doubt; inactive = no such curve, though single readings can be large; an effect the other way counts as inactive or inconclusive.

SMILES	Pol eta inh-1	POLI inh	FEN1 inh	PI5P4Ka inh	Pol beta inh	Pol kappa inh-1	POLI cherry-pick	Pol eta inh-2	others
O=[N+]([O-])c1cc(Cl)cc(/C=N/NC(=S)Nc2ccc(S(=O)(=O)N3CCOCC3)cc2)c1O	79µM*	?	?	-85*	?	?	?	?
C=C(C)C(=O)N1CC2(CC(c3cccc(NC(=O)/C=C\C=C/C)c3)=NO2)C[C@H]1C(N)=O (stereo partly specified)	13µM*	11µM*	-15%	-20	?	40µM*	13*	19*
O=C(O)CCCN1C(=O)/C(=C/c2cn(-c3ccccc3)nc2-c2cccs2)SC1=S	28µM*	35µM*	-29%	3	22µM*	?	42*	76*
CC(C)(C)OC(=O)C(C)(C)Sc1nnc(N)s1	-20%	15%	4%	0	3%	6%	.	.
COCc1cc(CN2CCCC2)c(O)c2ncccc12	-8%	63%	?	.	-2%	-16%	.	.	GALK inh confirm=1%;Redox cycling=-3%;HEK293 viability=?
O=C1COc2ccc(C(=O)COC(=O)c3ccc4ccccc4n3)cc2N1	?	?	-23%	-18	?	-29%	47*	?
Cn1nc(-c2ccc(C(=O)Nc3ccc(F)cc3)cc2)c2ccccc2c1=O	?	?	?	-1	16µM*	-12%	42*	?	Pol kappa inh-2=24*
CN(C)c1cc(Cl)c2nonc2c1N	79µM*	10µM*	?	-10	-26%	-23%	75*	76*	GALK inh confirm=21µM*;Redox cycling=12µM*;HEK293 viability=19%
CC(C)c1ccc(CN(Cc2ccco2)c2cnc(S(C)(=O)=O)nc2C(=O)Nc2ccc(F)cc2)cc1	-18%	18%	-9%	.	15%	-5%	.	.
CC(/C=C/c1ccc(N(C)C)cc1)=N\N=C(/N)SC1CC(=O)N(c2ccc(C(=O)O)cc2)C1=O (stereo unspecified)	45µM*	15%	3%	-23	4%	-14%	67*	?	Pol kappa inh-2=42*
Cc1ccc(-c2ccc(=O)n(Cc3cccc(Br)c3)n2)cc1	-19%	30%	-2%	23	0%	-33%	.	.
COCCCNC(=O)c1ccc(C2SCC(=O)N2Cc2ccco2)cc1 (stereo unspecified)	-11%	38%	4%	0	10%	-6%	.	.
Cc1nc2nc(NC(=O)c3ccc(C(C)(C)C)cc3)[nH]n2c(=O)c1Cc1ccccc1	-1%	2%	-8%	.	-1%	-19%	.	.
CCSc1nnc(NC(=O)CSc2sc3c(O)cc(=O)[nH]c3c2C#N)s1	3.5µM*	3.5µM*	35µM*	-102*	35µM*	20µM*	42*	24*	Pol kappa inh-2=9.5*
O=C(C1CCCO1)N1CCN(c2ccccn2)CC1 (stereo unspecified)	-11%	9%	20%	2	49%	-6%	.	.
COc1cccc(NC(=O)c2nn(-c3ccc(C)cc3)c(=O)n(C)c2=O)c1	-12%	29%	11%	.	3%	-9%[60.1 µM]	.	.
CCOC(=O)C1=C(C)N=c2s/c(=C/c3cccc([N+](=O)[O-])c3O)c(=O)n2C1c1ccc(OC)cc1OC (stereo unspecified)	50µM*	?	-35%	-55*	1%	-7%	75*	76*
CCOC(=O)C(C)N1C(=O)S/C(=C\c2ccc(-c3ccccc3C(=O)O)o2)C1=O (stereo unspecified)	3.2µM*	?	32µM*	?	22µM*	-17%	17*	17*	Pol kappa inh-2=3*
CCCCCCCCN1[C@@H](CC(=O)O)c2ccc(/C=C/C(=O)O)cc2S1(=O)=O	.	-7%	16%	.	.	?	.	.
CC1CCc2nc3ccc(S(=O)(=O)N4CCC(C(=O)O)CC4)cc3c(C(=O)O)c2C1 (stereo unspecified)	-13%	0%	0%	2	11%	-25%	.	.
Oc1ccc(C=Nc2ccc(N3CCOCC3)cc2)c(O)c1	14µM*	?	3%	-60*	4%	-41%	?	?
CC(C)CC(NC(=O)/C(=C\c1ccco1)NC(=O)c1ccco1)C(=O)O (stereo unspecified)	-5%	20%	6%	5	1%	-13%	.	.

Screening data (PubChem BioAssay)
